Results published in publication PMC5540273 (PLoS ONE, 2017).

system: CSNK1D; settings: concentration: 1 μM, replicates: in singlicate; n = 1
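Note: KINOMEscan kinase panel screen.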

SMILES	%Inh
O=C(Nc1n[nH]c2nc(-c3ccccc3O)ccc12)C1CC1 [SB-711880]	0%
CN(c1ccc(NC(=O)N2CCN(CCCN3CCOCC3)CC2)cc1)c1ccnc(Nc2ccc(CS(C)(=O)=O)cc2)n1.Cl [GW830899]	5%
CCOc1nccc(-c2c(-c3ccc(F)cc3)ncn2C2CCNCC2)n1 [SB-249175]	95.3%
O=C(Nc1n[nH]c2nc(-c3cccc(O)c3)ccc12)C1CC1 [SB-711805]	11%
Cc1ccc(NC(=O)c2ccnc(N3CCCCC3)c2)cc1-c1ccc(C(=O)NCC2CC2)cc1 [GW775610]	0%
Cc1cccc(Nc2nc(NCCN)ncc2C(N)=O)c1 [GSK1292139]	52%
CN(c1ccc(F)c(NC(=O)c2cccc(OC(C)(C)C#N)c2Cl)c1)c1ccc2nc(NC(=O)C3CC3)sc2n1	0%
Cc1ccc(NC(=O)c2ccc(Cl)c(Cl)c2)cc1-c1ccc(C(=O)Nc2ccncc2)cc1 [GSK1398460]	7%
O=C(Nc1n[nH]c2nc(-c3ccccc3)ccc12)C1CC1 [SB-708999]	13%
CCNC(=O)/C=C/c1n[nH]c2cc(Sc3ccccc3C(=O)NC)ccc12	0%
COc1ccc(C)c(Nc2ccnc(Nc3ccc(-c4cnc[nH]4)cc3)n2)c1.Cl [GW784041]	16%
Cc1nn2c(=O)cc(N3CCO[C@H](C)C3)nc2n1Cc1cccc(Cl)c1Cl [GSK2373693]	69%
c1ccc(Oc2ccc(Nc3ccnc4cc(-c5ccc(CN6CCCCC6)o5)ccc34)cc2)nc1 [GW567143]	10%
COC(=O)Nc1nc2cc(Oc3ccc(NC(=O)Nc4cccc(SC)c4)cc3)ccc2[nH]1.Cl [GW697999]	17%
CC(C)NCC(Cc1ccccc1)NC(=O)c1cc(Br)c(-c2ccnc3[nH]ccc23)s1.Cl.Cl (centres unmarked) [GSK1383281]	26%
N#Cc1cnc2cc(-c3cnc(CNCCN4CCOCC4)s3)ccc2c1Nc1ccc(Oc2ccccc2)cc1 [GW664114]	0%
Cc1cc(-c2c(-c3ccc(F)cc3)ncn2CCCN2CCOCC2)nc(N)n1 [SB-222517]	7%
CN(C)CCNS(=O)(=O)c1ccc(-c2ccnc3[nH]ccc23)cc1 [GSK977620]	38%
CN(c1ccc(NC(=O)Nc2cccc(Cl)c2)cc1)c1ccnc(N)n1.Cl [GW830707]	18%

SMILES	%Inh
Cl.O=C(Nc1ccc(Oc2ccc3[nH]c(NC(=O)c4ccco4)nc3c2)cc1)Nc1cc(C(F)(F)F)ccc1F [GW683134]	10%
Cl.Cl.NC(CNC(=O)c1cc(Br)c(-c2ccnc3[nH]ccc23)s1)c1ccccc1 (centres unmarked) [GSK1322949]	89%
COc1ccc(C2=C(Nc3cccc(O)c3)C(=O)NC2=O)cc1 [SB-390766]	94%
Nc1cccc(-c2ccc3c(N)n[nH]c3c2)c1 [GSK2193613]	8%
Cl.Cl.NCC(NC(=O)c1cc(-c2cccnc2)c(-c2ccnc3[nH]ccc23)s1)c1ccccc1 (centres unmarked) [GSK1323434]	96.7%
COc1ccc(NC(=O)c2ccoc2)cc1-c1ccc(C(=O)NCC2CC2)cc1 [GW810437]	0%
CC(C)(C)c1ccc(C(=O)Nc2cn3cc(-n4ccnc4)ccc3n2)cc1	84%
Cc1ccc(Nc2ccnc(Nc3ccc(C)c(F)c3)n2)cc1O.Cl [GW582868]	0%
Cc1ccc(NC(=O)c2cccc(N3CCCCC3)c2)cc1-c1ccc(C(=O)NCC2CC2)cc1 [GSK1917008]	27%
COc1cccc(C2=C(Nc3cccc(O)c3)C(=O)NC2=O)c1 [SB-390771]	32%
CSc1ccc(NC2=C(c3ccc(Cl)cc3)C(=O)NC2=O)cc1 [SB-317658]	1%
Cc1cc(-c2ccnc(Nc3cccc(C#N)c3)n2)cc(C)c1O [GSK1440913]	76%
O=C(Nc1n[nH]c2cc(-c3cccs3)ccc12)C1CC1 [SB-731284]	0%
CCn1cnc2c(NCc3ccccc3)ncnc21 [SKF-96418]	20%
Cn1cc(-c2ccc3c(c2)CCN3C(=O)Cc2cc(F)cc(F)c2F)c2c(N)ncnc21 [GSK2634140]	13%
O=C(O)C(F)(F)F.O=c1[nH]ccc2nc(N[C@@H]3CCNC3)nc(Nc3ccc4c(c3)S(=O)(=O)CC4)c12 [GSK2181306]	96.7%
COc1cccc(NC(=O)NCCNc2ccnc(Nc3ccc(F)cc3)n2)c1 [GSK1379879]	0%
CN1CCN(Cc2ccc(NC(=O)Nc3ccc(N(C)c4ccnc(Nc5ccc(CS(C)(=O)=O)cc5)n4)cc3)cc2)CC1.Cl [GW827654]	15%

system: CSNK1E; settings: concentration: 1 μM, replicates: in singlicate; n = 1

SMILES	%Inh
O=C(Nc1n[nH]c2nc(-c3ccccc3O)ccc12)C1CC1 [SB-711880]	0%
CN(c1ccc(NC(=O)N2CCN(CCCN3CCOCC3)CC2)cc1)c1ccnc(Nc2ccc(CS(C)(=O)=O)cc2)n1.Cl [GW830899]	0%
CCOc1nccc(-c2c(-c3ccc(F)cc3)ncn2C2CCNCC2)n1 [SB-249175]	99.4%
O=C(Nc1n[nH]c2nc(-c3cccc(O)c3)ccc12)C1CC1 [SB-711805]	34%
Cc1ccc(NC(=O)c2ccnc(N3CCCCC3)c2)cc1-c1ccc(C(=O)NCC2CC2)cc1 [GW775610]	0%
Cc1cccc(Nc2nc(NCCN)ncc2C(N)=O)c1 [GSK1292139]	84%
CN(c1ccc(F)c(NC(=O)c2cccc(OC(C)(C)C#N)c2Cl)c1)c1ccc2nc(NC(=O)C3CC3)sc2n1	0%
Cc1ccc(NC(=O)c2ccc(Cl)c(Cl)c2)cc1-c1ccc(C(=O)Nc2ccncc2)cc1 [GSK1398460]	18%
O=C(Nc1n[nH]c2nc(-c3ccccc3)ccc12)C1CC1 [SB-708999]	0%
CCNC(=O)/C=C/c1n[nH]c2cc(Sc3ccccc3C(=O)NC)ccc12	18%
COc1ccc(C)c(Nc2ccnc(Nc3ccc(-c4cnc[nH]4)cc3)n2)c1.Cl [GW784041]	27%
Cc1nn2c(=O)cc(N3CCO[C@H](C)C3)nc2n1Cc1cccc(Cl)c1Cl [GSK2373693]	25%
c1ccc(Oc2ccc(Nc3ccnc4cc(-c5ccc(CN6CCCCC6)o5)ccc34)cc2)nc1 [GW567143]	13%
COC(=O)Nc1nc2cc(Oc3ccc(NC(=O)Nc4cccc(SC)c4)cc3)ccc2[nH]1.Cl [GW697999]	22%
CC(C)NCC(Cc1ccccc1)NC(=O)c1cc(Br)c(-c2ccnc3[nH]ccc23)s1.Cl.Cl (centres unmarked) [GSK1383281]	33%
N#Cc1cnc2cc(-c3cnc(CNCCN4CCOCC4)s3)ccc2c1Nc1ccc(Oc2ccccc2)cc1 [GW664114]	39%
Cc1cc(-c2c(-c3ccc(F)cc3)ncn2CCCN2CCOCC2)nc(N)n1 [SB-222517]	1%
CN(C)CCNS(=O)(=O)c1ccc(-c2ccnc3[nH]ccc23)cc1 [GSK977620]	48%
CN(c1ccc(NC(=O)Nc2cccc(Cl)c2)cc1)c1ccnc(N)n1.Cl [GW830707]	0%

SMILES	%Inh
Cl.O=C(Nc1ccc(Oc2ccc3[nH]c(NC(=O)c4ccco4)nc3c2)cc1)Nc1cc(C(F)(F)F)ccc1F [GW683134]	0%
Cl.Cl.NC(CNC(=O)c1cc(Br)c(-c2ccnc3[nH]ccc23)s1)c1ccccc1 (centres unmarked) [GSK1322949]	90.8%
COc1ccc(C2=C(Nc3cccc(O)c3)C(=O)NC2=O)cc1 [SB-390766]	20%
Nc1cccc(-c2ccc3c(N)n[nH]c3c2)c1 [GSK2193613]	5%
Cl.Cl.NCC(NC(=O)c1cc(-c2cccnc2)c(-c2ccnc3[nH]ccc23)s1)c1ccccc1 (centres unmarked) [GSK1323434]	99%
COc1ccc(NC(=O)c2ccoc2)cc1-c1ccc(C(=O)NCC2CC2)cc1 [GW810437]	3%
CC(C)(C)c1ccc(C(=O)Nc2cn3cc(-n4ccnc4)ccc3n2)cc1	70%
Cc1ccc(Nc2ccnc(Nc3ccc(C)c(F)c3)n2)cc1O.Cl [GW582868]	19%
Cc1ccc(NC(=O)c2cccc(N3CCCCC3)c2)cc1-c1ccc(C(=O)NCC2CC2)cc1 [GSK1917008]	21%
COc1cccc(C2=C(Nc3cccc(O)c3)C(=O)NC2=O)c1 [SB-390771]	29%
CSc1ccc(NC2=C(c3ccc(Cl)cc3)C(=O)NC2=O)cc1 [SB-317658]	6%
Cc1cc(-c2ccnc(Nc3cccc(C#N)c3)n2)cc(C)c1O [GSK1440913]	90.3%
O=C(Nc1n[nH]c2cc(-c3cccs3)ccc12)C1CC1 [SB-731284]	8%
CCn1cnc2c(NCc3ccccc3)ncnc21 [SKF-96418]	16%
Cn1cc(-c2ccc3c(c2)CCN3C(=O)Cc2cc(F)cc(F)c2F)c2c(N)ncnc21 [GSK2634140]	47%
O=C(O)C(F)(F)F.O=c1[nH]ccc2nc(N[C@@H]3CCNC3)nc(Nc3ccc4c(c3)S(=O)(=O)CC4)c12 [GSK2181306]	96.3%
COc1cccc(NC(=O)NCCNc2ccnc(Nc3ccc(F)cc3)n2)c1 [GSK1379879]	0%
CN1CCN(Cc2ccc(NC(=O)Nc3ccc(N(C)c4ccnc(Nc5ccc(CS(C)(=O)=O)cc5)n4)cc3)cc2)CC1.Cl [GW827654]	30%
